Screening data from PubChem.
APOBEC3A inh – human APOBEC3A DNA deaminase inhibition. 330,000 compounds, 0.41% hits. AID 493011. P31941. inhibition, % at 20 µM. recombinant A3A, FAM/TAMRA ssDNA deamination fluorescence;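 active = at least 40% inhibition at 20 µM here, with at most 30% in a related deaminase screen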
Yeast superoxide – yeast age-related superoxide inhibition as caloric restriction mimetic; 330,000 compounds, 0.18% hits; AID 2690; S. cerevisiae aged cells, superoxide DHE fluorescence; active compounds read low; superoxide response (% of plate mean), % at 10 µM;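 active = superoxide response under a set limit, about three screen SD below normal, cut at about 65% in these data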;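 also: yeast aged for seven days with compound at 30 °C before DHE staining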
PfM18AAP inh – blocks P. falciparum M18 aspartyl aminopeptidase | AID 1822 | 290,000 compounds, 1.2% hits | recombinant PfM18AAP, H-Glu-NHMec fluorogenic cleavage | inhibition, % at 7.35 µM;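 active = inhibition above the campaign mean inhibition over all tested compounds plus 3 SD, cut at about 28% in these data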
CendR NRP1 mod – alters CendR peptide binding to human NRP-1; O14786; 360,000 compounds, 0.85% hits; inhibition, % at 25 µM; FAM-RPARPAR peptide binding to NRP-1, fluorescence polarization;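 active = inhibition or corrected inhibition above about 18%, plus a signal ratio from 0.5 to 1.5, limit read from the data, passing the limit was not always enough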
ALR H2O2 inh – inhibitors of human sulfhydryl oxidase ALR | 290,000 compounds, 3.8% hits | AID 485317 | P55789 | purified ALR, DTT oxidation, H2O2 HRP-luminol luminescence | inhibition, % (concentration not given with the values);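 active = mean replicate inhibition above about 79%, with every replicate also reaching it, limit read from the data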
Target sequence (P55789 whole entry, looked up): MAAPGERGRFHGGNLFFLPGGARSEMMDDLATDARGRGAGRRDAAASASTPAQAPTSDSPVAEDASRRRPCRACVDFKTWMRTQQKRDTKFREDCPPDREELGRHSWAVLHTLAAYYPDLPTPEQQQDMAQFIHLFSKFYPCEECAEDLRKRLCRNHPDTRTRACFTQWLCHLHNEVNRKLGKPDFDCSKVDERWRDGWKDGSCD
APOBEC3G inh – APOBEC3G (human) deaminase inhibition; Q9HC16; inhibition, % at 20 µM; recombinant A3G, ssDNA deamination FAM/TAMRA fluorescence; 330,000 compounds, 0.28% hits;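 active = inhibition of at least 40% at 20 µM, with no more than 30% in the related APOBEC3A deaminase screen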
Target sequence (Q9HC16 whole entry, looked up): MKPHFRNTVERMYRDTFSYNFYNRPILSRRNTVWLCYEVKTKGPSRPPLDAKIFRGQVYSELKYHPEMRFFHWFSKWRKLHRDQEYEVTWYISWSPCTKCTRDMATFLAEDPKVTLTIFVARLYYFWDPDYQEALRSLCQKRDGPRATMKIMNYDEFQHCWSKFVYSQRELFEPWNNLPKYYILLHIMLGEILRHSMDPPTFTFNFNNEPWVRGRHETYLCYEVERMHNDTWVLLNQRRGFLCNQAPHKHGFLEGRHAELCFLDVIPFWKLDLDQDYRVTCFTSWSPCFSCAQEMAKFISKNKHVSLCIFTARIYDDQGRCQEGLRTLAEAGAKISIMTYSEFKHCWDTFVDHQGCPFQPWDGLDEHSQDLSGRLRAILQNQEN
Hits are given with their value. Shown are actives, neighbours in structure and some others; about 5.2% of the full set was active somewhere.

`C=CCn1c(SCC(=O)NCCCC)nc2scc(-c3ccco3)c2c1=O` gave APOBEC3A inh inactive, Yeast superoxide inactive, PfM18AAP inh inactive, CendR NRP1 mod inactive, ALR H2O2 inh inactive and APOBEC3G inh inactive.
`Cc1ccc(C2c3[nH]c4ccccc4c3C[C@H]3C(=O)N(c4ccccc4C(=O)N4CCC[C@H]4C(=O)O)C(=O)N23)cc1` (stereo partly drawn) gave APOBEC3A inh inactive, Yeast superoxide inactive, PfM18AAP inh inactive, CendR NRP1 mod inactive, ALR H2O2 inh 97.9 and APOBEC3G inh inactive.
COc1cc(/C=C(\C#N)C(=O)N2CCCCC2)ccc1O was read as APOBEC3A inh inactive, Yeast superoxide inactive, PfM18AAP inh inactive, CendR NRP1 mod inactive, ALR H2O2 inh 99 and APOBEC3G inh inactive.
O=C(CCc1nc2ccccc2s1)c1ccccc1 was read as APOBEC3A inh inactive, Yeast superoxide inactive, PfM18AAP inh inactive, CendR NRP1 mod inactive, ALR H2O2 inh inactive and APOBEC3G inh inactive.
Screening Cc1oc2c(CN3CCCCC3C)c(O)ccc2c(=O)c1-c1ccccc1 (stereo not drawn) returned APOBEC3A inh inactive, Yeast superoxide inactive, PfM18AAP inh inactive, CendR NRP1 mod inactive, ALR H2O2 inh inactive and APOBEC3G inh inactive.
For COc1ccccc1C(=O)Nc1cc(Cl)ccc1O the results were APOBEC3A inh inactive, Yeast superoxide inactive, PfM18AAP inh inactive, CendR NRP1 mod inactive, ALR H2O2 inh inactive and APOBEC3G inh inactive.
Screening COc1ccc(S(=O)(=O)NCC2CCCN(Cc3cccc(C(C)=O)c3)C2)cc1 (stereo not drawn) returned APOBEC3A inh inactive, Yeast superoxide inactive, PfM18AAP inh inactive, CendR NRP1 mod inactive, ALR H2O2 inh 76 and APOBEC3G inh inactive.
`COC/C=C/C1=CC2=CC(=O)C(C)(OC(=O)c3cnc4ccccc4n3)C(=O)C2=CN1Cc1ccccc1` (stereo not drawn) gave APOBEC3A inh inactive, Yeast superoxide inactive, CendR NRP1 mod 25, ALR H2O2 inh inactive and APOBEC3G inh inactive.
COc1ccc(-c2nc(CSCC(=O)NCC3CCCO3)c(C)o2)cc1OC (stereo not drawn) was read as APOBEC3A inh inactive, Yeast superoxide inactive, PfM18AAP inh inactive, CendR NRP1 mod inactive, ALR H2O2 inh 98.3 and APOBEC3G inh inactive.
CCC(C(=O)Nc1cc(C(=O)O)ccc1C)c1ccccc1 (stereo not drawn) was read as APOBEC3A inh inactive, Yeast superoxide inactive, PfM18AAP inh inactive, CendR NRP1 mod inactive and APOBEC3G inh inactive.
`CCN1CCCc2cc(CN(CCN3CCOCC3)C(=S)Nc3ccc(OC)c(OC)c3)ccc21` gave APOBEC3A inh inactive, Yeast superoxide inactive, PfM18AAP inh inactive, CendR NRP1 mod inactive, ALR H2O2 inh 92 and APOBEC3G inh inactive.
`CCN(CC)S(=O)(=O)c1ccc(OCC(=O)NCc2ccccc2)cc1` gave APOBEC3A inh inactive, Yeast superoxide inactive, PfM18AAP inh inactive, CendR NRP1 mod inactive, ALR H2O2 inh inactive and APOBEC3G inh inactive.
For CC1(C(=O)NS(=O)(=O)c2ccc(C#N)cc2)CCN1C(=O)c1ccccc1CCc1ccccc1 (stereo not drawn) the results were CendR NRP1 mod inactive.
Screening COc1cccc(C2Nc3ccccc3NC3=C2C(=O)CC(C)(C)C3)c1 (stereo not drawn) returned APOBEC3A inh inactive, Yeast superoxide inactive, PfM18AAP inh inactive, CendR NRP1 mod inactive, ALR H2O2 inh 98 and APOBEC3G inh inactive.
CC(C)(C)c1ccc(CC(=O)N2CCC2(C)C(=O)NS(=O)(=O)c2ccc(F)cc2F)cc1 (stereo not drawn) was read as CendR NRP1 mod inactive.
`Nc1ccc(Nc2nc3ccccc3[nH]2)cc1` gave APOBEC3A inh inactive, Yeast superoxide inactive, PfM18AAP inh inactive, CendR NRP1 mod inactive, ALR H2O2 inh inactive and APOBEC3G inh inactive.
For CC(Sc1ccc(Br)cc1)C(N)=O (stereo not drawn) the results were APOBEC3A inh 102, Yeast superoxide inactive, PfM18AAP inh inactive, CendR NRP1 mod inactive and APOBEC3G inh inactive.
For CC(C)N(C(=O)Cn1c(=O)oc2ccccc21)c1ccccc1 the results were APOBEC3A inh inactive, Yeast superoxide inactive, PfM18AAP inh inactive, CendR NRP1 mod inactive, ALR H2O2 inh inactive and APOBEC3G inh inactive.
Screening Cc1ccc(C)c(N(CC(=O)NC(C)(C)C)C(=O)CCC(=O)Nc2nccs2)c1 returned APOBEC3A inh inactive, Yeast superoxide inactive, PfM18AAP inh inactive, CendR NRP1 mod inactive, ALR H2O2 inh inactive and APOBEC3G inh inactive.
`CC(=O)Nc1cccc(NC(=O)CSc2nc(=O)n(Cc3ccccn3)c3c2CCC3)c1` gave APOBEC3A inh inactive, Yeast superoxide inactive, CendR NRP1 mod inactive, ALR H2O2 inh 98.4 and APOBEC3G inh inactive.
Screening COc1ccc([C@H]2[C@H]3C=CC[C@@H](C)[C@@H]3C(=O)N2Cc2ccccc2)cc1Cl returned APOBEC3A inh inactive, Yeast superoxide inactive, CendR NRP1 mod 27.8, ALR H2O2 inh inactive and APOBEC3G inh inactive.
Screening Cc1ccccc1NS(=O)(=O)c1ccc(C(=O)NCC(c2ccccc2)N(C)C)cc1 (stereo not drawn) returned APOBEC3A inh inactive, Yeast superoxide inactive, PfM18AAP inh inactive, CendR NRP1 mod inactive, ALR H2O2 inh inactive and APOBEC3G inh inactive.
Screening CCN(CC)c1ccc2c(C)cc(=O)oc2c1 returned APOBEC3A inh inactive, Yeast superoxide inactive, CendR NRP1 mod inactive, ALR H2O2 inh 99 and APOBEC3G inh inactive.
Screening CCn1c(=O)c(C(=O)NCc2ccccc2)c(O)c2ccccc21 returned APOBEC3A inh inactive, Yeast superoxide inactive, PfM18AAP inh inactive, CendR NRP1 mod inactive, ALR H2O2 inh inactive and APOBEC3G inh inactive.
For CCOc1ccc(S(=O)(=O)N2CCC(C(=O)NCc3ccccn3)CC2)cc1 the results were APOBEC3A inh inactive, Yeast superoxide inactive, PfM18AAP inh inactive, CendR NRP1 mod inactive, ALR H2O2 inh inactive and APOBEC3G inh inactive.
`Cc1ccc(CNc2ccc3c(c2)ncn3C(C)C)cc1` gave APOBEC3A inh inactive, Yeast superoxide inactive, PfM18AAP inh inactive, CendR NRP1 mod inactive, ALR H2O2 inh 93 and APOBEC3G inh inactive.
CC1CCc2c(nc3ncnn3c2N2CCN(c3ccccc3)CC2)C1 (stereo not drawn) was read as APOBEC3A inh inactive, Yeast superoxide inactive, PfM18AAP inh inactive, CendR NRP1 mod inactive, ALR H2O2 inh 98.7 and APOBEC3G inh inactive.
Cc1noc(C)c1NC(=O)N(C)C[C@H]1Oc2ccc(NC(=O)CCN3CCOCC3)cc2C(=O)N([C@H](C)CO)C[C@@H]1C was read as APOBEC3A inh inactive, Yeast superoxide inactive, CendR NRP1 mod inactive, ALR H2O2 inh inactive and APOBEC3G inh inactive.
Cc1ccc(CNC(=O)C2CCCN2C(=O)Nc2ccc(C)cc2)cc1 (stereo not drawn) was read as APOBEC3A inh inactive, Yeast superoxide inactive, PfM18AAP inh inactive, CendR NRP1 mod inactive, ALR H2O2 inh inactive and APOBEC3G inh inactive.
CN(Cc1cnn(C)c1)C(=O)c1cc2ccccc2oc1=O was read as APOBEC3A inh inactive, Yeast superoxide inactive, PfM18AAP inh inactive, CendR NRP1 mod 52.2, ALR H2O2 inh inactive and APOBEC3G inh inactive.
For COc1ccccc1N(CC(=O)NCCSCc1ccccc1)S(=O)(=O)c1ccc(C)cc1 the results were APOBEC3A inh inactive, Yeast superoxide inactive, PfM18AAP inh inactive, CendR NRP1 mod 19, ALR H2O2 inh inactive and APOBEC3G inh inactive.
For COc1ccc(-c2cc(-c3cccs3)c(C#N)c(SCC(=O)NCc3ccccc3)n2)cc1 the results were APOBEC3A inh inactive, Yeast superoxide inactive, PfM18AAP inh inactive, CendR NRP1 mod inactive, ALR H2O2 inh inactive and APOBEC3G inh inactive.
Screening COC(=O)Cc1nc(Nc2ccccc2)sc1C returned APOBEC3A inh inactive, Yeast superoxide inactive, PfM18AAP inh inactive, CendR NRP1 mod inactive, ALR H2O2 inh 99 and APOBEC3G inh inactive.
Screening COCCOC(=O)C1=C(C)NC(SCC(=O)NC(C)(C)C)=C(C#N)C1c1ccco1 (stereo not drawn) returned APOBEC3A inh inactive, PfM18AAP inh inactive, CendR NRP1 mod inactive and APOBEC3G inh inactive.
